According to PubChem BioAssay (NCATS):
Results filed as inconclusive are left out. A call without a number means that no potency is given here. Calls of active or inactive are those of the source. Calls follow the shape of the full dose curve.

Columns and labels:
[1] = Primary qHTS for Huh7 cytotoxicity: counterscreen for inhibitors of MERS-S pseudotyped particle cell entry (AID 1479147); conditions: outcome: dose series up to 57.1 µM unless noted; also: potency is read from the fitted curve at half-maximal effect
[2] = Primary qHTS for inhibitors of MERS-S pseudo-typed particle cell entry (AID 1479149); conditions: outcome: dose series up to 57.1 µM unless noted; also: nearly all actives have a fitted effect of over 60% in size; also: potency is read from the fitted curve at half-maximal effect
[3] = Primary qHTS for Vero E6 cytotoxicity: counterscreen for inhibitors of SARS-S pseudo-typed particle cell entry (AID 1479150); conditions: outcome: dose series up to 57.1 µM unless noted
[4] = Cytotoxicity counterscreen for inhibitors of SARS-CoV-2 cell entry (AID 1645845); conditions: outcome: dose series up to 57.1 µM unless noted; also: nearly all actives have a fitted effect of over 50% in size; also: potency is read from the fitted curve at half-maximal effect
Summary of the method: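 Counterscreen run in the same HEK293-ACE2 line as the pseudotyped-particle entry assay, without particles. Viability after 48 h at 37 C was read as ATP luminescence, scaled between cell-containing and cell-free wells.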

[5] = Primary qHTS to identify inhibitors of SARS-CoV-2 cell entry (AID 1645846); conditions: SARS-CoV-2 pseudovirus cell entry assay, luminescence; activity change, negative = inhibition: at 57.1 µM (top of the series) unless noted; also: nearly all actives have a fitted effect of over 45% in size; also: potency is read from the fitted curve at half-maximal effect
Summary of the method: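 HEK293 cells stably expressing human ACE2, pre-treated 1 h with compound, then infected with MLV particles pseudotyped with Wuhan-Hu-1 spike (C-terminal 19-aa truncation). Luciferase luminescence after 48 h at 37 °C, normalised to spike PP and bald PP.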

In the case of `CC1CCCC(C)N1C(=S)Nc1cccc(C(F)(F)F)c1` (centres undefined), the Potency [1] is reported as “inactive”, the Potency [2] is reported as “inactive” and the Potency [3] is reported as “inactive”. The Potency [4] was “inactive”.

In the case of `O=C1N=C(N2CCOCC2)CN1c1ccc(Cl)cc1`, the Potency [1] is reported as “inactive”, the Potency [2] is reported as “inactive” and the Potency [3] is reported as “inactive”. The Potency [4] was “inactive”.

In the case of `COc1nc2ccc(Br)cc2cc1[C@@H](c1ccccc1)[C@@](O)(CCN(C)C)c1cccc2ccccc12`, the Potency [1] is reported as “inactive”, the Potency [2] is reported as “inactive” and the Potency [3] is reported as “inactive”. For the same molecule, the Potency [4] was “inactive”.

For `CCCOc1cc(N)ccc1C(=O)OCCN(CC)CC`, the Potency [1] was “inactive”, the Potency [2] was “inactive” and the Potency [3] was “inactive”. For the same molecule, the Potency [4] was “inactive” and the activity change, negative = inhibition [5] was -10.9%.

For `COc1cc(N)cn[n+]1-c1ccccc1`, the Potency [1] was “inactive”, the Potency [2] was “inactive” and the Potency [3] was “inactive”. For the same molecule, the Potency [4] was “inactive”.

In the case of `[Mn].[O]=[Mn][OH].[O]=[Mn][OH]`, the Potency [1] is reported as “inactive”, the Potency [2] is reported as “inactive” and the Potency [3] is reported as “inactive”. The Potency [4] was “inactive”.

With `CO/N=C(/C(=O)N[C@@H]1C(=O)N2C(C(=O)OC(C)OC(C)=O)=C(COC(N)=O)CS[C@H]12)c1ccco1` (some centres undefined) the Potency [1] was “inactive”, the Potency [2] was “inactive” and the Potency [3] was “inactive”. For the same molecule, the Potency [4] was “inactive” and the activity change, negative = inhibition [5] was -14.5%.

With `Cc1ccc(/C(=C\CN2CCCC2)c2cccc(/C=C/C(=O)O)n2)cc1` the Potency [1] was “inactive”, the Potency [2] was “inactive” and the Potency [3] was “inactive”. The Potency [4] was “inactive”.

In the case of `CCC(c1ccccc1)c1noc(CCN(CC)CC)n1` (centres undefined), the Potency [1] is reported as “inactive”, the Potency [2] is reported as “inactive” and the Potency [3] is reported as “inactive”. For the same molecule, the Potency [4] was “inactive” and the activity change, negative = inhibition [5] was -15.7%.

With `N[C@H](Cc1cnc[nH]1)C(=O)O` the Potency [1] was “inactive”, the Potency [2] was “inactive” and the Potency [3] was “inactive”. The Potency [4] was “inactive”.

In the case of `CC#CCC(C)[C@H](O)/C=C/[C@@H]1[C@H]2C/C(=C/CCCC(=O)O)C[C@H]2C[C@H]1O` (some centres undefined), the Potency [1] is reported as “inactive”, the Potency [2] is reported as “inactive” and the Potency [3] is reported as “inactive”. For the same molecule, the Potency [4] was “inactive”.

In the case of `CN[C@@H]1[C@@H](O)[C@@H](O[C@@H]2[C@@H](O)[C@H](OC3O[C@H](CN)[C@@H](O)[C@H](O)[C@H]3O)[C@@H](N)C[C@H]2NC(=O)[C@@H](O)CN)OC[C@]1(C)O` (some centres undefined), the Potency [1] is reported as “inactive”, the Potency [2] is reported as “inactive” and the Potency [3] is reported as “inactive”. For the same molecule, the Potency [4] was “inactive”.

With `CN1c2c(nc(N)[nH]c2=O)NC[C@@H]1CNc1ccc(C(=O)N[C@@H](CCC(=O)O)C(=O)O)cc1` the outcome [1] was “inactive [at 5.34 µM]”, the outcome [2] was “inactive [at 5.34 µM]” and the outcome [3] was “inactive [at 5.34 µM]”. The outcome [4] was “inactive [at 5.25 µM]”.

With `CC(=O)Nc1c(I)c(C(=O)N[C@H]2C(O)O[C@H](CO)[C@@H](O)[C@@H]2O)c(I)c(N(C)C(C)=O)c1I` (some centres undefined) the Potency [1] was “inactive”, the Potency [2] was “inactive” and the Potency [3] was “inactive”. For the same molecule, the Potency [4] was “inactive”.

For `Cn1nnnc1SCC1=C(C(=O)O)N2C(=O)[C@@H](NC(=O)[C@H](OC=O)c3ccccc3)[C@H]2SC1`, the Potency [1] was “inactive”, the Potency [2] was “inactive” and the Potency [3] was “inactive”. For the same molecule, the Potency [4] was “inactive”.

In the case of `C[C@H](Cc1cc2c(c(C(N)=O)c1)N(CCCO)CC2)NCCOc1ccccc1OCC(F)(F)F`, the Potency [1] is reported as “inactive”, the Potency [2] is reported as “inactive” and the Potency [3] is reported as “inactive”. The Potency [4] was “inactive”.

In the case of `CCC(c1ccccc1)c1c(O)c2ccccc2oc1=O` (centres undefined), the Potency [1] is reported as “inactive”, the Potency [2] is reported as “inactive” and the Potency [3] is reported as “inactive”. For the same molecule, the Potency [4] was “inactive”.

With `O=C(c1ccc(F)c(F)c1Nc1ccc(I)cc1F)N1CC(O)([C@@H]2CCCCN2)C1` the Potency [1] was “inactive”, the Potency [2] was “inactive” and the Potency [3] was “inactive”. For the same molecule, the Potency [4] was 31.6 µM (active).

In the case of `COC(=O)[C@@H](N)CS`, the Potency [1] is reported as “inactive”, the Potency [2] is reported as “inactive” and the Potency [3] is reported as “inactive”. For the same molecule, the Potency [4] was “inactive”.

With `OC(c1ccccc1)(c1ccccc1)C12CC[N+](CCOCc3ccccc3)(CC1)CC2` the Potency [1] was “inactive”, the Potency [2] was “inactive” and the Potency [3] was “inactive”. The Potency [4] was “inactive”.

For `COc1ccc(-c2noc(CC(=O)O)c2-c2ccc(OC)cc2)cc1`, the Potency [1] was “inactive”, the Potency [2] was “inactive” and the Potency [3] was “inactive”. For the same molecule, the Potency [4] was “inactive” and the activity change, negative = inhibition [5] was -24.5%.

For `CNCc1cc(-c2ccccc2F)n(S(=O)(=O)c2cccnc2)c1`, the Potency [1] was “inactive”, the Potency [2] was “inactive” and the Potency [3] was “inactive”. The Potency [4] was “inactive”.

In the case of `CC1CCCCN1CCCOC(=O)c1ccccc1` (centres undefined), the Potency [1] is reported as “inactive”, the Potency [2] is reported as “inactive” and the Potency [3] is reported as “inactive”. The Potency [4] was “inactive”.

In the case of `N=C(N)c1ccc(/C=C/c2ccc(C(=N)N)cc2O)cc1`, the Potency [1] is reported as “inactive”, the Potency [2] is reported as “inactive” and the Potency [3] is reported as “inactive”. The Potency [4] was “inactive”.

In the case of `C#C[C@]1(OC(C)=O)CC[C@H]2[C@@H]3CCC4=CC(=O)CC[C@@H]4[C@H]3CC[C@@]21C`, the Potency [1] is reported as “inactive”, the Potency [2] is reported as “inactive” and the Potency [3] is reported as “inactive”. For the same molecule, the Potency [4] was “inactive”.

In the case of `O=C(O)C[C@@H]1CC[C@H](NC(=O)Cc2cccs2)B(O)O1`, the Potency [1] is reported as “inactive”, the Potency [2] is reported as “inactive” and the Potency [3] is reported as “inactive”. For the same molecule, the Potency [4] was “inactive”.

For `N[C@@H](C(=O)N[C@@H]1C(=O)N2C(C(=O)O)=C(Cl)CC[C@H]12)c1ccccc1`, the Potency [1] was “inactive”, the Potency [2] was “inactive” and the Potency [3] was “inactive”. The Potency [4] was “inactive” and the activity change, negative = inhibition [5] was -20.1%.

With `NC(=O)C1(N2CCCCC2)CCN(CCCN2c3ccccc3CCc3ccccc32)CC1` the Potency [1] was 28.2 µM (active), the Potency [2] was 8.91 µM (active) and the Potency [3] was “inactive”. The Potency [4] was 31.6 µM (active).

With `O=C(O)c1cc(O)c2c(c1)[C@H]([C@H]1c3cc(C(=O)O)cc(O)c3C(=O)c3c(O[C@@H]4O[C@H](CO)[C@@H](O)[C@H](O)[C@H]4O)cccc31)c1cccc(O[C@@H]3O[C@H](CO)[C@@H](O)[C@H](O)[C@H]3O)c1C2=O` the Potency [1] was “inactive”, the Potency [2] was “inactive” and the Potency [3] was “inactive”. For the same molecule, the Potency [4] was “inactive”.

In the case of `CS(=O)(=O)OCCCNCCCOS(C)(=O)=O`, the Potency [1] is reported as “inactive”, the Potency [2] is reported as “inactive” and the Potency [3] is reported as “inactive”. The Potency [4] was “inactive”.

With `O=C(O)[C@H]1OC(O)[C@H](O)[C@@H](O)[C@@H]1O` (some centres undefined) the Potency [1] was “inactive”, the Potency [2] was “inactive” and the Potency [3] was “inactive”. The Potency [4] was “inactive”.

With `CC[C@@H]1CCN[C@H](C(=O)N[C@@H]([C@H]2O[C@H](SC)[C@H](O)[C@@H](O)[C@H]2O)[C@H](C)Cl)C1` the Potency [1] was “inactive”, the Potency [2] was “inactive” and the Potency [3] was “inactive”. The Potency [4] was “inactive”.

In the case of `N=c1ccn2c(n1)O[C@@H]1[C@@H](O)[C@H](CO)O[C@@H]12`, the Potency [1] is reported as “inactive”, the Potency [2] is reported as 8.91 µM (active) and the Potency [3] is reported as “inactive”. For the same molecule, the Potency [4] was “inactive” and the Potency [5] was 2.51 µM (active).

For `COc1ccc2c(=O)c(C)c(-c3ccccc3)oc2c1CN(C)C`, the Potency [1] was “inactive”, the Potency [2] was “inactive” and the Potency [3] was “inactive”. The Potency [4] was “inactive”.

For `CC(=O)N(CC(C)C(=O)O)c1c(I)cc(I)c(N)c1I` (centres undefined), the Potency [1] was “inactive”, the Potency [2] was “inactive” and the Potency [3] was “inactive”. For the same molecule, the Potency [4] was “inactive”.

With `CC1(C)SC2C(NC(=O)Cc3ccccc3)C(=O)N2C1C(=O)O` (centres undefined) the Potency [1] was “inactive”, the Potency [2] was “inactive” and the Potency [3] was “inactive”. The Potency [4] was “inactive” and the activity change, negative = inhibition [5] was -15.9%.

For `CCCCCCC(=O)O[C@H]1CC[C@H]2[C@@H]3CCc4cc(O)ccc4[C@H]3CC[C@]12C`, the Potency [1] was “inactive”, the Potency [2] was “inactive” and the Potency [3] was “inactive”. The Potency [4] was “inactive”.

For `CC(C)(C)C(=O)OCOC(=O)[C@@H]1N2C(=O)[C@@H](N=CN3CCCCCC3)[C@H]2SC1(C)C`, the Potency [1] was “inactive”, the Potency [2] was “inactive” and the Potency [3] was “inactive”. For the same molecule, the Potency [4] was “inactive”.

For `O=C(O)c1cc2ccccc2c(Cc2c(O)c(C(=O)O)cc3ccccc23)c1O`, the Potency [1] was “inactive”, the Potency [2] was “inactive” and the Potency [3] was “inactive”. For the same molecule, the Potency [4] was “inactive” and the Potency [5] was “inactive”.

For `CC1=C(C(=O)O)N2C(=O)[C@@H](NC(=O)[C@H](N)C3=CCC=CC3)[C@@H]2SC1`, the Potency [1] was “inactive”, the Potency [2] was “inactive” and the Potency [3] was “inactive”. The Potency [4] was “inactive” and the activity change, negative = inhibition [5] was -32.9%.

With `Cc1cc(CC(C)C[Si](C)(O[Si](C)(C)C)O[Si](C)(C)C)c(O)c(-n2nc3ccccc3n2)c1` (centres undefined) the Potency [1] was “inactive”, the Potency [2] was “inactive” and the Potency [3] was “inactive”. For the same molecule, the Potency [4] was “inactive” and the activity change, negative = inhibition [5] was -21.7% [at 19 µM].

With `CCCCC(F)(F)C1(O)CCC2C(CC(=O)C2CCCCCCC(=O)O)O1` (centres undefined) the Potency [1] was “inactive”, the Potency [2] was “inactive” and the Potency [3] was “inactive”. The Potency [4] was “inactive” and the Potency [5] was “inactive”.

For `CC1(C)S[C@@H]2[C@H](NC(=O)[C@H](NC(=O)N3CCN(S(C)(=O)=O)C3=O)c3ccccc3)C(=O)N2[C@H]1C(=O)O`, the Potency [1] was “inactive”, the Potency [2] was “inactive” and the Potency [3] was “inactive”. For the same molecule, the Potency [4] was “inactive” and the activity change, negative = inhibition [5] was -10%.
